These results are taken from PubChem BioAssay AID598 (SRMLSC, 2007).

In all, about 85,000 compounds went through this assay and about 5,100 (6%) were called active. This is one part of a sample in which actives are shown more often than they occur.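 Rule for the calls: active = viability at or below 40%; inactive = viability above 40%.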

This assay is described as follows: H69AR cell viability reduction – human, 86K library, primary screen (AID 598).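 Note: multidrug resistant small cell line overexpressing MRP-1 efflux transporter; 100% = mean luminescence of untreated control wells.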 The conditions noted are these: H69AR lung tumor viability, ATP luminescence, 72 h; at 10 µM; active compounds read low.
For `Cc1ccc(S(=O)(=O)NC(=O)COc2ccccc2C)cc1`, the viability was 97.9% (inactive).
Consider `Cn1c(=O)c(=O)n(C)c2cc(S(=O)(=O)NCCc3ccccc3)ccc21`, for which the viability is 94.1% (inactive).
As to `O=C(COC(=O)C12CC3CC(CC(C3)C1)C2)NCc1ccco1`, the viability was 83.8% (inactive).
Consider `CC(C)C(NC(=O)c1ccc(Cl)cc1)C(=O)O` (stereo not drawn), for which the viability was 111% (inactive).
Consider `Cc1cccc(NC(=O)CSc2nnc(-c3ccco3)o2)c1`, for which the viability was 96.2% (inactive).
Consider `COC(=O)c1ccc(N(CC(=O)NC2CCCC2)C(=O)CNC(=O)c2ccco2)cc1`, for which the viability was 94.9% (inactive).
Take `Cc1ccc(Cn2c(C)nc3c(c2=O)c2nc4ccccc4nc2n3Cc2ccco2)cc1`: the viability is 83.3% (inactive).
On to `Cc1[nH]n(-c2ccc([N+](=O)[O-])cc2)c(=O)c1C=NCCN1CCN(C(=O)c2ccccc2F)CC1`, for which the viability is 39.4% (active).
On to `CCCCc1nc2ccccc2c(=O)n1NC(=O)c1c(O)c2cccc3c2n(c1=O)CC3`, for which the viability was 70.7% (inactive).
The figure for `CCOC(=O)CN1C(=O)C(O)(CC(=O)c2ccccn2)c2ccccc21` (stereo not drawn) is 46.4% (inactive).
Consider `CCc1ccc(CNC(=O)C2CC(=O)N(CCc3ccc(C)cc3)C2)cc1` (stereo not drawn), for which the viability was 99.5% (inactive).
Regarding `O=C(CCN1C(=O)c2ccccc2C1=O)Nc1cccc(F)c1`, the viability was 98.2% (inactive).
As for `Cc1[nH][nH]c(=O)c1N=Nc1ccccc1`, the viability is 91.5% (inactive).
With `Cn1c(SCC(=O)C(C)(C)C)nnc1-c1ccccn1`, the viability was 98.3% (inactive).
The figure for `COC(=O)c1ccccc1NC(=O)CSc1nnnn1C` is 95.3% (inactive).
As for `Cc1nnc(SCC(=O)NCc2ccccc2)s1`, the figure is 96.4% (inactive); as for `CCOC(=O)C(C)n1cnc2sc(C)c(C)c2c1=O` (stereo not drawn), 89.3% (inactive); as for `CCOc1cc2[nH]c(=S)n(CCN3CCCCC3C)c(=O)c2cc1OCC` (stereo not drawn), 82.5% (inactive).
As for `CC(C)C(=O)NC(NC(=S)NC1CCS(=O)(=O)C1)C(Cl)(Cl)Cl` (stereo not drawn), the figure is 102% (inactive); as for `C#CCN1C(=O)C(O)(CC(=O)c2cc(OC)ccc2OC)c2ccccc21` (stereo not drawn), 17.6% (active).
`Cc1ccc(S(=O)(=O)N2CC(=O)Nc3ccccc32)cc1C`: the viability is 102% (inactive).
The figure for `O=S(=O)(c1ccc(Br)cc1)n1ccc2ccccc21` is 8.36% (active).
With `Cc1ccc(CCN2CC(C(=O)O)CC2=O)cc1` (stereo not drawn), the viability was 91.7% (inactive).
Regarding `O=C1c2ccccc2S(=O)(=O)N1CC(O)Cn1c2ccccc2c2ccccc21` (stereo not drawn), the viability was 92.4% (inactive).
In the case of `COc1ccc(-c2c3c(=O)n(C)c(=O)n(C)c3cn2-c2cccc(OC)c2)cc1`, the viability is 71.5% (inactive).
Regarding `O=C(COc1ccc(S(=O)(=O)NCc2ccccc2)cc1)N1CCOCC1`, the viability was 97.4% (inactive).
The figure for `Cc1ccc(Nc2nnc(SCc3ccccc3)s2)cc1` is 98.2% (inactive); for `c1coc(-c2nc3nc4ccccc4n3nc2-c2ccco2)c1` it is 82.6% (inactive).
For `CNC(=O)c1ccc2nc(NC(C)=O)sc2c1`, the viability was 99% (inactive).
As for `Cc1ccc(C(=O)NCC2CCCO2)o1` (stereo not drawn), the viability was 93.7% (inactive).
In the case of `COC(=O)c1ccccc1Sc1c(/C=N/OCc2ccc(Cl)cc2)c(C(F)(F)F)nn1C`, the viability was 79.2% (inactive).
For `COC(=O)c1ccc(/C=N\n2c(C)nnc2C)cc1`, the viability is 99.6% (inactive).
With `O=C(NCc1ccco1)c1cc(-c2cccnc2)nc2ccc(Cl)cc12`, the viability is 68.3% (inactive).
For `COc1ccc([N+](=O)[O-])cc1C1NN=C(c2cccc3ccccc23)S1` (stereo not drawn), the viability was 27.1% (active).
`CCOC(=O)c1c(C)nc2c(c1C)c(=O)oc1ccccc12`: the viability is 98.3% (inactive).
Consider `CC(C)C(OC(=O)c1cccs1)C(=O)NC1CCCCC1` (stereo not drawn), for which the viability was 101% (inactive).
On to `COc1cc(C(=O)OC(C)C(=O)NCC2CCCCC2)cc(NC(=O)c2ccco2)c1OC` (stereo not drawn), for which the viability was 13.1% (active).
Take `CC1CCN(S(=O)(=O)c2ccc(S(=O)(=O)NCc3ccco3)cc2)CC1`: the viability was 75.4% (inactive).
Turning to `Cc1cc(NC(=O)Cn2nc(C(F)(F)F)c3c2CCCC3)no1`, the viability is 35.8% (active).
With `CCOC(=O)c1c(NC(=O)CCl)sc(C(=O)N(CC)CC)c1C`, the viability is 2.11% (active).
For the molecule `O=c1c2ccccc2nc(N/N=C/c2ccccc2)n1O`, the viability was 46.3% (inactive).
For `Cc1ccc(O/C=C2\OC(=O)c3ccccc32)cc1`, the viability is 89.6% (inactive).
As to `COC(=O)c1ccccc1NC(=O)Cc1ccccc1OC`, the viability was 94.2% (inactive).
As for `Cc1ccnc(-n2sc3ccccc3c2=O)n1`, the figure is 1.54% (active).
For the molecule `CNC(=O)CSc1nnc(CCc2ccccc2)n1-c1ccccc1`, the viability was 83.2% (inactive).
Turning to `Cc1cc(C)nc(-n2nc(C)cc2NC(=O)c2ccc(Br)o2)n1`, the viability was 36.5% (active).
Regarding `OC(c1ccccc1)c1nccn1Cc1ccccc1` (stereo not drawn), the viability is 94.2% (inactive).
Take `CC(C)NC(=O)CSc1nnc(COc2ccccc2Cl)o1`: the viability is 106% (inactive).
Regarding `COc1ccc(CN2CCCCC2C)cc1OC` (stereo not drawn), the viability was 105% (inactive).
Consider `CC1CCCC(C)N1CCCNC(=O)c1cc2c(=O)n(C)c3ccccc3c2n1C` (stereo not drawn), for which the viability was 69.1% (inactive).
As for `CCOC(=O)C(C)Sc1nc2ccccc2c(=O)n1CC1CCCCC1` (stereo not drawn), the viability was 82.4% (inactive).
As for `O=C(Nc1cc(N2CCOCC2)ncn1)NC1(C(F)(F)F)Oc2ccc(Cl)cc2O1` (stereo not drawn), the viability was 29.6% (active).
As to `FC(F)(F)c1cc(-c2ccco2)nc(NCc2ccc(Cl)cc2)n1`, the viability is 101% (inactive).
As for `COc1ccc(-c2cc(C(F)(F)F)nc(S(C)(=O)=O)n2)cc1OC`, the viability is 1.78% (active).
Take `CCc1ccc(C2C(C#N)=C(N)Oc3n[nH]c(CC(=O)OC)c32)cc1` (stereo not drawn): the viability was 92.7% (inactive).
As for `CCn1c(Cc2cccs2)nnc1SCC(=O)c1ccc(C)cc1`, the viability is 84.1% (inactive).
In the case of `Cc1cccc(Nc2ccccc2C(=O)NCc2ccco2)c1C`, the viability was 15.7% (active).
In the case of `CCC/C(O)=C1\C(=O)CC(C)(C)CC1=Nc1ccccc1OC`, the viability was 28.2% (active).
As to `CCc1nnc(NC(=O)CSc2nc3ccccc3c(=O)n2CCCOC)s1`, the viability was 64.5% (inactive).
Take `Cc1nc(NNC(=O)c2ccccc2)cc(-c2ccccc2)n1`: the viability was 91.7% (inactive).
As for `O=C(CN1CCN(S(=O)(=O)/C=C/c2ccccc2)CC1)NC(=O)NCc1ccco1`, the figure is 93.8% (inactive); as for `CC1=CC(C)(C)Nc2ccc(OC(=O)CN3C(=O)C4CCCCC4C3=O)cc21` (stereo not drawn), 0.5% (active).
As for `COc1ccc(-n2c(C)nc3c(cnn3-c3ccccc3)c2=O)cc1`, the figure is 19.6% (active); as for `COc1cccc(C(=O)c2cc3ccc(O)cc3oc2=O)c1`, 68.4% (inactive); as for `COC(=O)C1=C(C(=O)c2ccc(C)cc2)C(c2ccccc2)n2nnnc2N1` (stereo not drawn), 93.9% (inactive).
On to `CCOc1cc(C(=S)N2CCOCC2)ccc1O`, for which the viability is 85.1% (inactive).
The figure for `CC1CCc2c(sc(NC(=O)c3ccc(Cn4cc(Br)cn4)o3)c2C(N)=O)C1` (stereo not drawn) is 101% (inactive).
With `COC(=O)C1=C(Nc2ccc(OC)cc2)C=C(C)C(C(=O)OC)C1c1ccc(C)cc1` (stereo not drawn), the viability was 55.6% (inactive).
Consider `COc1ccc(C(=O)OCC(=O)NCC2CCCCC2)cc1S(=O)(=O)N1CCCc2ccccc21`, for which the viability is 72.3% (inactive).
On to `COc1cc(OC)cc(-c2cc3nc(C4CCN(C(=O)OC(C)(C)C)CC4)cc(=O)n3[nH]2)c1`, for which the viability is 106% (inactive).
As for `O=C1Nc2cc(Cl)c(Cl)cc2N(O)N1c1cc(Cl)cc(Cl)c1`, the viability was 102% (inactive).
As to `O=C(Nc1ccc2c(c1)OCCO2)C(c1ccc(F)cc1)N1CCCCC1` (stereo not drawn), the viability is 99.9% (inactive).
Regarding `O=C(Cc1ccccc1)Nc1c(C(=O)N2CCCCCC2)cnn1-c1ccccc1`, the viability was 96.5% (inactive).
For `COc1ccc(C2(CNC(=O)C(c3ccccc3)c3ccccc3)CCOCC2)cc1OC`, the viability is 74.8% (inactive).
With `Cn1ccs/c1=N\S(=O)(=O)c1ccc(C(C)(C)C)cc1`, the viability is 89.4% (inactive).
As to `OC(C#CCN1CCOCC1)(c1ccccc1)C1CCCCC1` (stereo not drawn), the viability is 79.2% (inactive).
As for `O=C(NCCN1CCN(Cc2ccccc2)CC1)c1cc2c(=O)[nH]c3ccccc3c2s1`, the viability is 1.91% (active).
As for `COC(=O)C1=C(C(=O)OC)C2(OC1c1ccc(Br)cc1)C(=O)c1ccccc1C2=O` (stereo not drawn), the viability was 106% (inactive).
As for `CCOC(=O)c1sc(NC(=O)CCN2CCOCC2)c(C(=O)OCC)c1C`, the viability is 45.7% (inactive).
Turning to `O=C(Nc1nnc(C2CC2)s1)c1ccccn1`, the viability is 81% (inactive).
As for `CC(C)OC(=O)c1c(NC(=O)c2ccco2)sc2c1CCCC2`, the viability is 109% (inactive).
Consider `Cc1ccc(NC(=O)CSCC(=O)N2CCOCC2)cc1`, for which the viability is 93.9% (inactive).
Regarding `CCOC(=O)N1CCN(S(=O)(=O)c2ccc(C(=O)Nc3ccc(F)cc3F)cc2)CC1`, the viability was 20.4% (active).
`COc1ccc(-c2nnc(SCC(=O)c3ccco3)n2-c2ccccc2)cc1`: the viability was 91.9% (inactive).
Regarding `COC(=O)C1=C(Nc2ccc(C)cc2)C=C(C)C(C(=O)OC)C1c1ccc(F)cc1` (stereo not drawn), the viability was 12.1% (active).
As for `O=C(CCN1c2ccccc2Sc2ccccc21)Nc1ccccc1`, the figure is 70.8% (inactive); as for `COc1ccc(CCn2c(-c3ccco3)nc3nc4ccccc4nc32)cc1OC`, 55.4% (inactive); as for `CC(=O)CCS(=O)(=O)c1ccc(C)c(C)c1`, 1.25% (active).
Turning to `Fc1ccc2nc(N3CCCCC3)sc2c1`, the viability was 90% (inactive).
As to `O=S(=O)(NC1CCCCC1)c1ccc(F)c2ccccc12`, the viability is 86.6% (inactive).
`O=C(NCc1ccco1)c1ccc(Cn2c(=O)c3sccc3n(Cc3ccc(F)cc3)c2=O)cc1`: the viability is 82.3% (inactive).
As to `COc1ccccc1C(c1nnnn1C(C)(C)C)N1CCN(Cc2ccccc2)CC1` (stereo not drawn), the viability was 85.2% (inactive).
As for `O=C(Cn1c(=O)sc2ccccc21)Nc1nc2c(s1)CCCC2`, the figure is 63.2% (inactive).
